Here are results for six molecules from PubChem BioAssay.

One assay has as its target Albumin (Bos taurus) (UniProt P02769). In words: bovine serum albumin binders on microarray, profiling panel, artefact control for SMM control protein annotation, biochemical, small-molecule microarray, Alexa647 label, 635/667 nm fluorescence (AID 1118).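 Note: score merges 667 nm emission intensity and signal-to-noise per printed compound spot.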 To be noted: BSA-A647 binding, fluorescence 635 nm, higher = more signal.
The nature of assay [1]: small-molecule microarray binders of probe aXIP, primary screen, biochemical, NeuroSMM set, 635/667 nm fluorescence (AID 1119).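 Note: probe is the protein aXip251-270 applied at 1 µg/mL to compound-printed slides; binding of probe to printed compounds measured as 667 nm fluorescence plus signal to noise.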 Particulars: higher = more signal, called active from +8 up or from −8 down.
Assay [2] in a line: small-molecule binders of probe aNOTCH3, primary screen, biochemical, small-molecule microarray, 635/667 nm fluorescence (AID 1120).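 Note: probe is a biotin-tagged antibody raised against NOTCH3 rather than NOTCH3 protein; score merges spot fluorescence near 667 nm with spot signal to noise.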 To be noted: higher = more signal.
A short description of assay [3]: small-molecule binders of probe aNOTCH2, primary screen, biochemical, small-molecule microarray, 635/667 nm fluorescence (AID 1121).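 Note: score merges feature fluorescence read at 667 nm with its signal to noise.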 Particulars: higher = more signal.
Assay [4] has as its target Carbonic anhydrase 2 (Homo sapiens) (UniProt P00918). Nature of the assay: CAII small-molecule binders, profiling panel, biochemical, small-molecule microarray, Alexa647-labelled CAII (AID 1122). Particulars: CAII-A647 binding fluorescence, higher = more signal.
A short description of assay [5]: COS7 lysate on small-molecule microarray, probe aHis, 635 nm (AID 1123).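 Note: z-score combines 667nm fluorescence intensity with signal-to-noise per printed compound spot.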 Particulars: COS7 cell lysate, fluorescence, higher = more signal.
Assay [6] in a line: compound binding in COS7 lysate, probe aLAP1, primary screen, cell lysate, small-molecule microarray (AID 1124).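 Note: lysate comes from COS7 cells expressing LAP1 and is applied at 0.3 µg/mL; score merges spot fluorescence near 667 nm with signal-to-noise over triplicate slides.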 Particulars: probe aLAP1, fluorescence, higher = more signal.
For a further assay, the system named is Sam68 (KHDRBS1). Nature of the assay: Sam68 small-molecule binders, primary screen, biochemical, small-molecule microarray, 635 nm fluorescence (AID 1125).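 Note: score merges 667 nm channel intensity with signal to noise over triplicate slides.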 Particulars: small-molecule microarray binding, higher = more signal.
Assay [7] has as its system Chordin-like protein 2 (CHRDL2). In words: CHRDL2 small-molecule binders, primary screen, biochemical, small-molecule microarray, 635 nm fluorescence (AID 1126).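 Note: printed compound slides probed with Chrdl2 protein at 4 µg/mL for 1 h at 4 C; score merges 667 nm emission intensity with signal to noise over three replicate slides.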 Particulars: small-molecule microarray binding, fluorescence 635 nm; higher = more signal.
The target of assay [8] is Concanavalin-A (Canavalia ensiformis) (UniProt P02866). Nature of the assay: ConA small-molecule binders, primary screen, artefact control for SMM control protein annotation, biochemical, small-molecule microarray, Alexa647 label, 635 nm (AID 1127).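 Note: z combines 667 nm emission intensity with signal-to-noise across three replicate slides.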 To be noted: ConA-A647 binding fluorescence, higher = more signal.
Chain of Concanavalin-A (Canavalia ensiformis) (P02866 whole entry, looked up): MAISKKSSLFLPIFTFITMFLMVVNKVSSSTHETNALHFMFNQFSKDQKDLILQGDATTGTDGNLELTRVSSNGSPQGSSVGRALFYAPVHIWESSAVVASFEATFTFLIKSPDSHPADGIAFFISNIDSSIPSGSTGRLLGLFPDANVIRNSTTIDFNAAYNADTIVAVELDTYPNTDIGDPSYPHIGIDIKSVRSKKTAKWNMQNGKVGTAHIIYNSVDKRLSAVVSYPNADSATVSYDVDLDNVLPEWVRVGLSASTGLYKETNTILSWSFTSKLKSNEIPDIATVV
The nature of assay [9]: anti-His antibody binders, primary screen, artefact control for SMM control protein annotation, biochemical, small-molecule microarray, 635 nm fluorescence (AID 1128).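 Note: score merges feature fluorescence with signal-to-noise for each printed compound spot.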 Particulars: anti-His Alexa647 antibody binding, higher = more signal.
Assay [10] relates to Human papillomavirus type 1a E7 protein (residues 1-88). Nature of the assay: HPV1a E7 small-molecule binders, primary screen, biochemical, small-molecule microarray, residues 1-88, 635 nm (AID 1129). To be noted: small-molecule microarray binding, fluorescence 635 nm; higher = more signal.
In assay [11] the target is Focal adhesion kinase 1 (Homo sapiens) (UniProt Q05397). Nature of the assay: small-molecule microarray binders of FAK, primary screen, biochemical, 635/667 nm fluorescence, BSA, DTT (AID 1130).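 Note: composite of spot emission at 667 nm and signal to noise over triplicate slides.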 To be noted: PTK2 binding, 635 nm fluorescence, higher = more signal.
Chain of Focal adhesion kinase 1 (Homo sapiens) (Q05397 whole entry, looked up): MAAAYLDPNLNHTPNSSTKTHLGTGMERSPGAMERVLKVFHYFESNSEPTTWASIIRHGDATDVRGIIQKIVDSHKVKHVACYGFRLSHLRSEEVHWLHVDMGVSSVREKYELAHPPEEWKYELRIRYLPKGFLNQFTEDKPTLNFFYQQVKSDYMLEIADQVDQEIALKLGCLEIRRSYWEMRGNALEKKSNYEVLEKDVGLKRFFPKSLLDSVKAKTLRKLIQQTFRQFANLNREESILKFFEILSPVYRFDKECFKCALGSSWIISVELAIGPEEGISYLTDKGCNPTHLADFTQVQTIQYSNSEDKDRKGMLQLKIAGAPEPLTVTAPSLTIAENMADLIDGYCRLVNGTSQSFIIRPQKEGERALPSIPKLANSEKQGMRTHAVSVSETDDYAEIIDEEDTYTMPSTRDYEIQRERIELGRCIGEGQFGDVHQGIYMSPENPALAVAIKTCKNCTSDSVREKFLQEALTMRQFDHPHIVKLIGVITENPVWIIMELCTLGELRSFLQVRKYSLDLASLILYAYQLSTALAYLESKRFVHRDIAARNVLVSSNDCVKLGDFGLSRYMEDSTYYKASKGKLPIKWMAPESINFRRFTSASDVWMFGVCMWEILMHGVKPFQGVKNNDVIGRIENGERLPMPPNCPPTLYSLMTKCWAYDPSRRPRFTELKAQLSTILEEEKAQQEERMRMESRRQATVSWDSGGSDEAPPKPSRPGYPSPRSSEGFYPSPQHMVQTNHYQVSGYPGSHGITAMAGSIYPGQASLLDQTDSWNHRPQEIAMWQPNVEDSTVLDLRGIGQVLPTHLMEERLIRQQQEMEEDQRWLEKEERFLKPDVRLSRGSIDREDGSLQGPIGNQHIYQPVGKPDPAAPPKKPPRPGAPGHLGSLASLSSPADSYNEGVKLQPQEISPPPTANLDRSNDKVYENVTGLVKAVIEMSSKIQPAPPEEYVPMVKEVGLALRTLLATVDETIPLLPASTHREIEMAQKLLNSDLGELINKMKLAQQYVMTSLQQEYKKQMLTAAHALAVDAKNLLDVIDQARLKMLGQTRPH
In assay [12] the test system is Fibrinogen (Alexa647-labelled). In words: fibrinogen binders on compound microarrays, profiling panel, artefact control for SMM control-protein annotation, biochemical, small-molecule microarray, 635/667 nm fluorescence (AID 1131).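 Note: z-score merges 667 nm fluorescence with per-spot signal-to-noise over triplicate slides.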 To be noted: fibrinogen-A647 binding fluorescence, higher = more signal.
Assay [13] addresses Follistatin (Homo sapiens) (UniProt P19883). In words: follistatin binders on small-molecule microarrays, primary screen, biochemical, small-molecule microarray, 635/667 nm fluorescence (AID 1132). To be noted: FST binding, 635 nm fluorescence, higher = more signal.
Assay [14] has as its target Fibroblast growth factor 2 (Homo sapiens) (UniProt P09038). In words: FGF2 binders on small-molecule microarrays, primary screen, biochemical, small-molecule microarray, 635/667 nm fluorescence (AID 1133). Particulars: small-molecule microarray binding, FGF2, fluorescence 635/667; higher = more signal.
Assay [15] is described as follows: mitochondrial membrane potential change in A549 cells, profiling panel, cell-based, JC-1 fluorescence, basal, 24 h, 100 nL (AID 1138).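 Note: A549 lung adenocarcinoma cells under basal conditions with no added stimulus; test concentration not given here.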 To be noted: higher = more signal.
The subject of a further assay is Lefty1. In words: Lefty1 binders on small-molecule microarrays, primary screen, biochemical, small-molecule microarray, 635/667 nm fluorescence (AID 1139). To be noted: small-molecule microarray binding, fluorescence 635/667; higher = more signal.
In assay [16] the test system is wheat germ agglutinin (Triticum aestivum), Alexa647-labelled. In words: wheat germ agglutinin binders on compound microarrays, profiling panel, artefact control for SMM control-protein annotation, biochemical, small-molecule microarray, 635/667 nm fluorescence (AID 1140).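 Note: score merges 667 nm feature emission with signal to noise over triplicate slides.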 To be noted: WGA-A647 binding, 635 nm fluorescence, higher = more signal.
Assay [17] has as its target Luciferin 4-monooxygenase (Photinus pyralis) (UniProt P08659). Nature of the assay: firefly luciferase enzyme inhibitors, primary screen, biochemical, luminescence, purified enzyme, 2006 set (AID 1141).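 Note: cell-free assay with purified firefly luciferase at 100 ng per well in PBS; test concentration not given here.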 Particulars: SteadyGlo luminescence, 30 min, higher = more signal, called active from +8 up or from −8 down.

Each structure is given as a SMILES string. The source made the active and inactive calls.

Chain of Follistatin (Homo sapiens) (P19883 whole entry, looked up): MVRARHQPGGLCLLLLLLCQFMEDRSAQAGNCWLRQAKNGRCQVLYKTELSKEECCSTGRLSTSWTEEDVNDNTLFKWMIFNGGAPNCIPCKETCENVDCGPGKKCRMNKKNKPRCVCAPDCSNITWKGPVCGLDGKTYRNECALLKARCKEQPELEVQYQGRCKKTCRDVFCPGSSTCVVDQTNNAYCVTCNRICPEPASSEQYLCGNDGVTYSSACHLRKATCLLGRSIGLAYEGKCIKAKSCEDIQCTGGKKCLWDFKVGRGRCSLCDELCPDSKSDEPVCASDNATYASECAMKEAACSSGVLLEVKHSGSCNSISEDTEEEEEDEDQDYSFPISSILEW
Chain of Fibroblast growth factor 2 (Homo sapiens) (P09038 whole entry, looked up): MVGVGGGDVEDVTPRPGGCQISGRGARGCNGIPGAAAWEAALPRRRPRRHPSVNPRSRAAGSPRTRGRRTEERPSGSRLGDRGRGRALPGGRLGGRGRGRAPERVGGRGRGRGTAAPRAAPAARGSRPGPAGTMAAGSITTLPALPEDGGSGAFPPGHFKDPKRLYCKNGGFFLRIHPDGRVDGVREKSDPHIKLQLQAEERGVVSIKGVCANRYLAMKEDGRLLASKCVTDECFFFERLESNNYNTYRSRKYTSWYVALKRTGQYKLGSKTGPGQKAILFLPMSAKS
Chain of Luciferin 4-monooxygenase (Photinus pyralis) (P08659 whole entry, looked up): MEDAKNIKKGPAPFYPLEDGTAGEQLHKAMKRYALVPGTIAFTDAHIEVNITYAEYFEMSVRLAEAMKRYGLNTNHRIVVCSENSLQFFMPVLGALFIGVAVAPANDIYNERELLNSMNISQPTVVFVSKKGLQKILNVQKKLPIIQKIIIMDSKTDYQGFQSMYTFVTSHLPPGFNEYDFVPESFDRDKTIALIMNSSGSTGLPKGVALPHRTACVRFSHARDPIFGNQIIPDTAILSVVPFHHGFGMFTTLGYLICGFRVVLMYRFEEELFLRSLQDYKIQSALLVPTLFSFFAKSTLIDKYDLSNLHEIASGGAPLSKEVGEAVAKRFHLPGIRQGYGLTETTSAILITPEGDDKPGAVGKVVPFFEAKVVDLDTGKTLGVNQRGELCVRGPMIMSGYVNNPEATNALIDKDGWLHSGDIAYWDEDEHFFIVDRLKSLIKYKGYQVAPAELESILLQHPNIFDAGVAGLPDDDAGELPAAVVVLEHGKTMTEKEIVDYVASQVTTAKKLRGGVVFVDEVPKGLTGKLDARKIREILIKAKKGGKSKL
Chain of Albumin (Bos taurus) (P02769 whole entry, looked up): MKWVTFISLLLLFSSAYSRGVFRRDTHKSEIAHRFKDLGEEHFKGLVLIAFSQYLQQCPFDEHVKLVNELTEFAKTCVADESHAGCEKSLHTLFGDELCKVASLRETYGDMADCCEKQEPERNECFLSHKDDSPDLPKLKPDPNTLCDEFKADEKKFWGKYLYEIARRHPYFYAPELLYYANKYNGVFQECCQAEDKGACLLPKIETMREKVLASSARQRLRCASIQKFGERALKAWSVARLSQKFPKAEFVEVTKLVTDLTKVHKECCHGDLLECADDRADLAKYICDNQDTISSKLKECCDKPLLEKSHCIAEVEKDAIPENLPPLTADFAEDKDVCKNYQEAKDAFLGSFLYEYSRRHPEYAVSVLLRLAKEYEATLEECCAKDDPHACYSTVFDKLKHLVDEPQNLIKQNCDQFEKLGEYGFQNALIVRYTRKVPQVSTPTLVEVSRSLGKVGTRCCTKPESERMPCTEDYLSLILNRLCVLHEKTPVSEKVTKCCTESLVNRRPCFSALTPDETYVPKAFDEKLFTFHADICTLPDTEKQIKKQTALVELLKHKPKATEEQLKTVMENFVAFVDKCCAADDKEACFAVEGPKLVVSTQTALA

On to `O=C(NN=C1C[C@@H](O)[C@@H](O)[C@@H]2[C@@H]3C(=O)N(c4cccc(Oc5ccccc5)c4)C(=O)[C@@H]3CC[C@@H]12)OCc1ccccc1`, for which the composite z-score in the assay with Albumin (Bos taurus) is 0.564; in [2], 0.0425; in assay [3], -0.0995; in assay [4], -0.249; in assay [5] it was 0.36; in [6], -0.0773. For the same molecule, the composite z-score with Sam68 (KHDRBS1) is 0.24; in [7], 0.162; in assay [8], 0.277; in [9] it was -0.0621; in [10] it was 0.0508; in assay [11], 0.0623. Besides, the composite z-score in assay [12] was 0.81; in assay [13], -0.0636; in assay [14] it was -0.0953; in the assay on Lefty1, 0.211; in [16], 0.764. Also, the composite Z-score in assay [1] is 0.187 (inactive). Moreover, the z-score in assay [15] is -0.0675; in assay [17] it was 0.663 (inactive).
In the case of `COC(=O)C1=C(C)N(Cc2ccccc2)[C@]23O[C@](C(=O)OC)(C(=O)N2[C@@H]1c1ccccc1)[C@H]1CCOC(=O)[C@H]13`, the composite z-score with Albumin (Bos taurus) was 0.735; in assay [2], -0.0587; in assay [3], -0.131; in assay [4] it was 0.0198; in [5], -0.12; in assay [6] it was 0.21. For the same molecule, the composite z-score is -0.0775 in the assay with Sam68 (KHDRBS1); 0.702 in assay [7]; 0.0349 in assay [8]; 0.038 in [9]; 0.192 in [10]; 0.149 in assay [11]. The composite z-score in assay [12] came to 0.628; in [13] it was 0.384; in assay [14] it was 0.52; in the assay on Lefty1 it was 1.41; in [16] it was 0.84. The composite Z-score in [1] is 0.493 (inactive). Besides, the z-score in assay [15] is 0.328; in assay [17] it was -0.431 (inactive).
Consider `N#Cc1ccc(NN2C(C(O)c3cccc4ccccc34)C=CC3C(=O)N(c4ccccc4)C(=O)C32)cc1` (stereo not given), for which the composite z-score in the assay with Albumin (Bos taurus) was determined as 0.595; in [2] it was 0.479; in [3], 0.0687; in [4], 0.696; in [5], 2.82; in [6] it was 0.599. Further, the composite z-score in the assay on Sam68 (KHDRBS1) is 1.31; in [7], -0.0989; in assay [8], 0.926; in assay [9] it was 1.06; in [10] it was 1.24; in [11], 0.413. Moreover, the composite z-score in assay [12] was 0.965; in [13], 1.23; in assay [14], -0.24; in the assay on Lefty1, 0.279; in assay [16] it was 1.24. Also, the composite Z-score in assay [1] is 0.544 (inactive). Moreover, the z-score in assay [15] was 1.11; in [17] it was 0.512 (inactive).
Consider `CC(C)OC(=O)C=C1C[C@@H](c2ccc(C#N)cc2)O[C@@H](c2ccc(C#N)cc2)O1`, for which the composite z-score amounted to 0.992 with Albumin (Bos taurus); 0.725 in [2]; 0.0186 in assay [3]; 0.693 in assay [4]; 3.07 in assay [5]; 0.148 in assay [6]. Besides, the composite z-score in the assay with Sam68 (KHDRBS1) was 1.32; in assay [7], -0.595; in assay [8] it was 1.15; in assay [9], 1.48; in assay [10] it was 1.22; in assay [11], 0.704. Besides, the composite z-score in assay [12] was found to be 0.978; in assay [13] it was 1.31; in assay [14] it was 0.267; with Lefty1, 0.48; in assay [16], 0.972. In assay [1], the composite Z-score was 0.914 (inactive). Further, the figures for the z-score in [15] and in assay [17] were -0.356 and -0.178 (inactive), respectively.
For the molecule `CO[C@H]1COC(=O)[C@@H]2CCCN2C(=O)[C@@H](C)COC(=O)CC=C[C@@H]1C`, the composite z-score with Albumin (Bos taurus) was -0.414; in assay [2] it was -0.0647; in [3] it was -0.0907; in assay [4], -0.329; in [5], -0.641; in [6] it was 0.359. Further, the composite z-score in the assay with Sam68 (KHDRBS1) is 0.474; in assay [7], 1.4; in assay [8] it was 0.75; in [9], 1.42; in [10], -0.217; in assay [11] it was -0.114. Moreover, the composite z-score was 0.112 in [12]; 1.02 in [13]; 1.46 in assay [14]; 0.898 in the assay with Lefty1; -0.114 in [16]. Further, in assay [1], the composite Z-score is -0.275 (inactive). Further, the figures for the z-score in assay [15] and in [17] were -0.409 and 1.29 (inactive), respectively.
With `CCOC(=O)[C@H](CC(C)C)NC(=O)CCC1CC(OC(=O)NCCc2ccc(F)cc2)CC2(CCCC(COC(=O)NCc3ccccc3)O2)O1` (stereo not given in full), the composite z-score in the assay with Albumin (Bos taurus) was 0.173; in assay [2] it was 0.257; in assay [3], -0.131; in assay [4], 0.274; in assay [5], 1.27; in [6] it was 0.362. In addition, the composite z-score is 1.14 in the assay on Sam68 (KHDRBS1); 0.623 in assay [7]; 0.754 in assay [8]; 0.49 in assay [9]; 1.17 in assay [10]; 0.212 in assay [11]. In addition, the composite z-score was 0.538 in assay [12]; 0.693 in [13]; 0.936 in [14]; 1.04 with Lefty1; 0.422 in assay [16]. The composite Z-score in [1] was -0.0657 (inactive). The z-score is -0.692 in [15] and 0.629 (inactive) in assay [17].
